The values below come from PubChem BioAssay (NCI).

About 83,000 compounds went through this panel and 20% of them were active in at least one assay; those are over-represented in the sample as a whole.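 In brief: 96-well plates, 48 h treatment, single concentration, percent growth endpoint.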 Calls of active or inactive are those of the source. Rule for the calls: active = growth percent below 10; inactive = the rest.

For the experiment, the system named is HL-60(TB) leukemia. The experiment is described as follows: NCI-60 one-dose screen, 48 h (100 = growth as untreated, 0 = no growth, -100 = all killed). Particulars: 10 µM unless noted.
Take `O=c1nc(NO)[nH]c(=O)n1Cc1ccccc1`: the growth is 105% (inactive).

In the case of `O=C(O)c1cc2cc(OCc3ccccc3)ccc2[nH]1`, the growth was 112% (inactive).

Consider `O=C1c2cc([N+](=O)[O-])ccc2-c2cc(Cl)c(NC(=O)C(F)(F)F)cc21`, for which the growth was 75.6% (inactive).

For the compound `CCCCOC(=O)c1ccc(NC(=O)C(C)N2CCOCC2)cc1` (stereo not given), the growth was 82% (inactive). For the compound `CC(=O)/C(=C/c1ccccc1)C(=O)CC(C)C`, the growth is 38.8% (inactive). Consider `CN(C)C(=O)SC1=C(c2c(Cl)cccc2Cl)C(=O)c2ccccc21`, for which the growth was -35.7% (active). Take `COc1cc(/C(C)=C(\c2ccc(Cl)cc2)c2ccc(OCCN(C)C)cc2)ccc1F`: the growth was 54.4% (inactive). Turning to `O=C(Nc1ccc(-n2cc(-c3ccncc3)c(-c3ccc(Cl)c(O)c3)n2)cc1)Nc1ccc(Cl)c(C(F)(F)F)c1`, the growth is -10.5% (active).

As for `C=C(Cl)C(=NC(C)(C)C)Nc1ccccc1C`, the growth is 43.3% (inactive).

Take `Cc1ccc(-c2nc3ccc(Cl)cn3c2NC2CCCCC2)o1`: the growth was 61.7% (inactive).

`COc1cc2c(O)n(CCCN3CCOCC3)c3c4cnc5cccc(c(=O)c3c2cc1OC)c54`: the growth was 42.8% (inactive). For the compound `C=CCn1c(SCC(=O)Nc2ccc(C(=O)/C=C/c3ccc(Cl)cc3)cc2)nnc1-c1cc(-c2ccccc2)nc2ccccc12`, the growth was 99.8% (inactive).

As to `Nc1nc(N)c(N=Nc2c(Br)cc(S(N)(=O)=O)cc2Br)c(N)n1`, the growth was 105% (inactive). Turning to `COc1cc2cc(Oc3ccc(NC(=O)Nc4ccc(F)c(C(F)(F)F)c4)cc3)c(C)nc2cc1OCCN1CCCCC1`, the growth was -24.5% (active). The result for `CC1SC(c2cccc(Oc3ccccc3)c2)N(CCc2cccs2)C1=O` (stereo not given) reads -21.9% (active).
